The panel holds about 83,000 compounds, 20% with a hit somewhere; the sample as a whole holds those more often.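 Negative percent growth values reflect cell death: -40 means 40% of the cells present at the start died, and -100 means all died.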 Activity calls are given as the source filed them. How the source made its calls: active means growth percent below 10; inactive means the rest.
Tests used:
Assay in all cases: NCI-60 one-dose screen, 48 h (100 = growth as untreated, 0 = no growth, -100 = all killed)
Conditions in all cases: 10 µM unless noted
SK-MEL-2 melanoma = system: SK-MEL-2 melanoma
SN12C renal = system: SN12C renal
CAKI-1 renal = system: CAKI-1 renal
A498 renal = system: A498 renal
CCRF-CEM leukemia = system: CCRF-CEM leukemia
MOLT-4 leukemia = system: MOLT-4 leukemia
EKVX NSCLC = system: EKVX NSCLC
UO-31 renal = system: UO-31 renal
TK-10 renal = system: TK-10 renal
ACHN renal = system: ACHN renal

Measured: growth

CCN(CC)c1ccc(/C=C(\C#N)c2cc3ccccc3[nH]2)cc1
inactive: SK-MEL-2 melanoma 43.3% | SN12C renal 69.4% | CAKI-1 renal 41.6% | A498 renal 52.7% | CCRF-CEM leukemia 50.9% | MOLT-4 leukemia 37.8%

O=C(CC(O)c1ccccc1)Nc1ccccn1 (stereo unspecified)
inactive: EKVX NSCLC 97% | SN12C renal 93.1% | UO-31 renal 77.1% | TK-10 renal 97.9% | ACHN renal 111% | CAKI-1 renal 87.8% | A498 renal 102% | CCRF-CEM leukemia 88.9% | MOLT-4 leukemia 79%

O=C1c2ccccc2-c2cn(Cc3ccccc3)c3cccc(c23)C1c1cccnc1 (stereo unspecified)
inactive: EKVX NSCLC 80.5% | SN12C renal 59.5% | UO-31 renal 54.9% | TK-10 renal 55.7% | ACHN renal 51.2% | CAKI-1 renal 51.4% | A498 renal 43.3% | CCRF-CEM leukemia 19.3% | MOLT-4 leukemia 34.8%

O=c1c2c(=NCCN3CCCC3)cc3c(=O)n(CCCN4CCOCC4)c(=O)c4ccc(c(O)n1CCCN1CCOCC1)c2c4-3
active: SK-MEL-2 melanoma -27.2% | SN12C renal 4.69% | ACHN renal 2.23% | CAKI-1 renal 8.73% | A498 renal -78.9% | CCRF-CEM leukemia 1.35% | MOLT-4 leukemia 2.58%

c1ccc2cc(Cn3c(-c4ccc5ccccc5c4)[n+](Cc4ccc5ccccc5c4)c4ccccc43)ccc2c1
active: SK-MEL-2 melanoma -67.7% | SN12C renal -88.2% | ACHN renal -51.5% | CAKI-1 renal -67.3% | A498 renal -64% | CCRF-CEM leukemia -4.24% | MOLT-4 leukemia -35.4%

Cc1ccc(S(=O)(=O)N2CCc3ccc(O)c4c3C2Cc2cc(Cl)ccc2-4)cc1 (stereo unspecified)
inactive: EKVX NSCLC 99.6% | SN12C renal 91.9% | UO-31 renal 48.8% | TK-10 renal 69.1% | ACHN renal 57.1% | CAKI-1 renal 56.1% | A498 renal 47.5% | CCRF-CEM leukemia 94% | MOLT-4 leukemia 74.4%

Cc1ccc(S(=O)(=O)N2C/C(=C\c3cc(F)cc(F)c3)C(=O)/C(=C/c3cc(F)cc(F)c3)C2)cc1
active: SK-MEL-2 melanoma -25.9% | SN12C renal -73.9% | TK-10 renal 8.08% | ACHN renal -91.4% | CAKI-1 renal -7.75% | A498 renal -25.7% | CCRF-CEM leukemia -9.43% | MOLT-4 leukemia -5.52%

CC(=O)OC[C@H](O)[C@@]1(O)CC[C@H]2[C@@H]3CCC4=CC(=O)CC[C@]4(C)[C@H]3[C@@H](O)C[C@@]21C
inactive: EKVX NSCLC 87.3% | SN12C renal 85.9% | UO-31 renal 78% | TK-10 renal 112% | ACHN renal 111% | CAKI-1 renal 85.5% | A498 renal 112% | CCRF-CEM leukemia 89.4% | MOLT-4 leukemia 89%

CN1CCN(C(=O)OCCOCCOC(=O)N2CCN(C)CC2)CC1
active: CCRF-CEM leukemia 8.24%
inactive: EKVX NSCLC 100% | SN12C renal 99.9% | UO-31 renal 95.8% | TK-10 renal 94.5% | ACHN renal 97% | CAKI-1 renal 131% | A498 renal 93% | MOLT-4 leukemia 52.7%

COc1cc(/C=C/C(=O)C2=C(/C=C/c3ccc(O)c(OC)c3)NC(=O)NC2c2ccc(O)c(OC)c2)ccc1O (stereo unspecified)
inactive: SK-MEL-2 melanoma 105% | SN12C renal 93.6% | ACHN renal 88.2% | CAKI-1 renal 93.9% | A498 renal 101% | CCRF-CEM leukemia 69.8% | MOLT-4 leukemia 70.3%

COc1ccc(/C=N/NC(=O)c2cnn3c2NC(c2ccccc2)C3)cc1OC1CCCC1 (stereo unspecified)
inactive: SK-MEL-2 melanoma 107% | SN12C renal 90.7% | TK-10 renal 109% | ACHN renal 95.3% | CAKI-1 renal 77.8% | CCRF-CEM leukemia 90.7% | MOLT-4 leukemia 69.1%

O=C(O)C[C@H](O)C[C@H](O)/C=C/c1c(C2CC2)nc2ccccc2c1-c1ccc(F)cc1
active: A498 renal -28.9%
inactive: EKVX NSCLC 93.6% | SN12C renal 30.3% | UO-31 renal 73.3% | TK-10 renal 111% | ACHN renal 39.7% | CAKI-1 renal 26.1% | MOLT-4 leukemia 110%

COc1ccc(-c2c3c(N)c4c(nc3nc3c2c(C)nn3-c2ccccc2)CCCC4)cc1
inactive: SK-MEL-2 melanoma 101% | SN12C renal 93.4% | TK-10 renal 86.8% | ACHN renal 77.4% | A498 renal 78.7% | MOLT-4 leukemia 23.6%

O=C1CC2c3cc(-c4cc5ccccc5o4)ccc3CCN2C(=O)N1c1ccccc1 (stereo unspecified)
inactive: SK-MEL-2 melanoma 83% | SN12C renal 89.3% | TK-10 renal 78.5% | ACHN renal 99.6% | A498 renal 82% | CCRF-CEM leukemia 68.2% | MOLT-4 leukemia 64.1%

Clc1ccc2c(N3CCN(c4ccnc(NC5CCCCC5)n4)CC3)ccnc2c1
inactive: SK-MEL-2 melanoma 72.9% | UO-31 renal 22.4% | TK-10 renal 61.1% | ACHN renal 45.5% | CAKI-1 renal 57.8%
active: A498 renal -40.7% | CCRF-CEM leukemia 8.39% | MOLT-4 leukemia -3.75%

COc1cc2nc(SCc3cc(OC)c(OC)c(OC)c3)n(-c3ccccc3OC)c(=O)c2cc1OC
inactive: SN12C renal 98% | UO-31 renal 36.3% | ACHN renal 88.5% | CAKI-1 renal 42.9% | A498 renal 25.5% | MOLT-4 leukemia 46.8%

O=C1NC(=O)C(CSc2ccccc2)(c2ccccc2)N1 (stereo unspecified)
inactive: EKVX NSCLC 110% | SN12C renal 103% | UO-31 renal 88.9% | ACHN renal 101% | CAKI-1 renal 87.7% | A498 renal 122% | CCRF-CEM leukemia 97.1% | MOLT-4 leukemia 97.8%

Oc1ccc2ccccc2c1C1NN=C(c2ccccc2)S1 (stereo unspecified)
active: UO-31 renal -11.5% | CAKI-1 renal -1.25%
inactive: EKVX NSCLC 27.4% | SN12C renal 17.2% | TK-10 renal 49% | ACHN renal 10.9% | A498 renal 31.3% | MOLT-4 leukemia 13%

Cc1ccc(S(=O)(=O)N2CCc3ccc(O)c4c3C2Cc2ccc3c(c2-4)OCO3)cc1 (stereo unspecified)
inactive: EKVX NSCLC 49.3% | SN12C renal 39.5% | UO-31 renal 30.4% | TK-10 renal 32.6% | ACHN renal 44.9% | CAKI-1 renal 32% | A498 renal 35.6% | MOLT-4 leukemia 10.9%

O=c1[nH]c(=S)[nH]c(=O)n1Cc1cccc2ccccc12
inactive: SN12C renal 101% | UO-31 renal 93% | ACHN renal 97.7% | CAKI-1 renal 86.9% | A498 renal 85.4% | CCRF-CEM leukemia 105% | MOLT-4 leukemia 99.7%

CC1=CN2C(=NC3=C(CCCC/C3=C\c3ccccc3)C2c2ccccc2)S1 (stereo unspecified)
inactive: SN12C renal 96.3% | UO-31 renal 78.1% | ACHN renal 99.5% | CAKI-1 renal 96.3% | A498 renal 117% | MOLT-4 leukemia 99.8%

CCOC(=O)C1=C(C)N2C(=NC3=C(CCCC/C3=C\c3cc(OC)c(OC)c(OC)c3)C2c2cc(OC)c(OC)c(OC)c2)S1 (stereo unspecified)
inactive: SN12C renal 75.2% | UO-31 renal 54.3% | ACHN renal 69.6% | CAKI-1 renal 65.6% | A498 renal 52% | CCRF-CEM leukemia 70.9% | MOLT-4 leukemia 45.3%

Clc1nc(-c2ccccn2)nc2sc3c(c12)CCCCCC3
active: ACHN renal -20.4% | CAKI-1 renal -65.2%
inactive: SN12C renal 84.9% | UO-31 renal 16.4% | A498 renal 118% | CCRF-CEM leukemia 72.4% | MOLT-4 leukemia 67.7%

CCOC(=O)C1=C(C)N2C(=NC3=C(CCCC/C3=C\c3ccccc3)C2c2ccccc2)S1 (stereo unspecified)
inactive: SN12C renal 101% | UO-31 renal 91% | ACHN renal 102% | CAKI-1 renal 90.2% | A498 renal 92.3% | CCRF-CEM leukemia 98.3% | MOLT-4 leukemia 96.4%

Cc1ccc2nc(NC(=O)CSC(=S)N3CCN(C)CC3)sc2c1
inactive: SN12C renal 100% | UO-31 renal 78.5% | TK-10 renal 122% | ACHN renal 100% | A498 renal 108% | MOLT-4 leukemia 123%

Cc1ccc(N=c2nc3sc4c(C)ccc(C)c4n3c(N)c2C#N)cc1
inactive: SN12C renal 108% | UO-31 renal 89.6% | ACHN renal 103% | CAKI-1 renal 88.4% | A498 renal 110% | CCRF-CEM leukemia 85% | MOLT-4 leukemia 93.6%

O=c1[nH]c(-c2ccccn2)nc2sc3c(c12)CCCCCC3
inactive: SN12C renal 50.5% | UO-31 renal 31.8% | ACHN renal 37.5% | CAKI-1 renal 28.1% | A498 renal 36.7% | CCRF-CEM leukemia 32.6% | MOLT-4 leukemia 18.8%

OC[C@@H](O)[C@@H](O)CO
inactive: EKVX NSCLC 107% | SN12C renal 99.6% | UO-31 renal 80.5% | TK-10 renal 111% | CAKI-1 renal 93.9% | A498 renal 101% | CCRF-CEM leukemia 100% | MOLT-4 leukemia 94.8%

CON=C1C[C@]2(C[C@@H]3C[C@@H](C/C=C(\C)C[C@@H](C)/C=C/C=C4\CO[C@@H]5[C@H](O)C(C)=C[C@@H](C(=O)O3)[C@]45O)O2)O[C@H](/C(C)=C/C(C)C)[C@H]1C
inactive: SN12C renal 55% | UO-31 renal 24% | TK-10 renal 81.9% | ACHN renal 44.3% | CAKI-1 renal 44.8% | A498 renal 38.3% | CCRF-CEM leukemia 38.2%
active: MOLT-4 leukemia -20.4%
